According to PubChem BioAssay (NCATS):
A number with no mark means an inactive call. Records with an inconclusive call do not appear. Active and inactive are the calls of the source. Unless noted, calls come from the whole dose curve; as a rule, active = well fitted curve in either direction with a large enough effect (not every such curve was filed as active); inconclusive = small, poorly fitted or top-dose-only effect, or another doubt; inactive = flat fitted curve, though single readings scatter.

Assays:
[1] = AP1 Signaling Pathway (AID 357); conditions: ME-180 AP-1-bla reporter, EGF-induced, beta-lactamase ratio, 5 h; at 17.2 µM (top of the series) unless noted;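 note: ME-180 reporter cells stimulated with EGF at its EC50 level; % is set by controls: 0 for no effect and ±100 for the full control effect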
In short: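 AP-1-bla ME-180 cells, Opti-MEM + 0.5% dialyzed FBS, plated overnight 37 °C. Cpd titration + EC50 EGF, 5 h 37 °C. CCF4 2.5 h RT; ex 405, em 460/530 ratio → %activity, AC50.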

[2] = NFAT Signaling Pathway (AID 444); conditions: Jurkat NFAT-bla M1, carbachol, beta-lactamase ratio, 5 h; at 17.2 µM (top of the series) unless noted;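 note: carbachol stimulus at about its EC50 of 1 µM final; % is set by controls: 0 for no effect and ±100 for the full control effect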
In short: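 Read-out: CCF4 FRET ratio (460 nm/530 nm) after 1 h RT dye loading, used for %activity and AC50 from titration series. Cells: Jurkat NFAT-β-lactamase/M1 line, treated with compound plus 1 uM carbachol for 5 h, 37 °C.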

[3] = Stat Signaling Pathway (AID 446); conditions: ME-180 (cervical carcinoma) SIE beta-lactamase reporter, IL-6 stimulated, 5 h; at 17.2 µM (top of the series) unless noted;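 note: ME-180 cervical cancer cells given 40 pM IL-6 alongside compound; SIE-controlled beta-lactamase reporter measured as 460/530 nm FRET emission ratio; % is set by controls: 0 for no effect and ±100 for the full control effect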
In short: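 IL-6/STAT signaling read in ME-180 cells via an SIE beta-lactamase reporter. Stimulus was 40 pM IL-6 (its AC50) for 5 hrs, so both activation and inhibition register.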

[4] = molecular target: Glucocorticoid receptor (Homo sapiens) (UniProt P04150); assay: GR-GFP Redistribution (AID 450;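 active = compounds whose dose series gives a full or clear partial fitted curve of increased nuclear translocation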; note: potency is the fitted concentration of half-maximal effect)
Glucocorticoid receptor (Homo sapiens), sequence (P04150 whole entry, looked up): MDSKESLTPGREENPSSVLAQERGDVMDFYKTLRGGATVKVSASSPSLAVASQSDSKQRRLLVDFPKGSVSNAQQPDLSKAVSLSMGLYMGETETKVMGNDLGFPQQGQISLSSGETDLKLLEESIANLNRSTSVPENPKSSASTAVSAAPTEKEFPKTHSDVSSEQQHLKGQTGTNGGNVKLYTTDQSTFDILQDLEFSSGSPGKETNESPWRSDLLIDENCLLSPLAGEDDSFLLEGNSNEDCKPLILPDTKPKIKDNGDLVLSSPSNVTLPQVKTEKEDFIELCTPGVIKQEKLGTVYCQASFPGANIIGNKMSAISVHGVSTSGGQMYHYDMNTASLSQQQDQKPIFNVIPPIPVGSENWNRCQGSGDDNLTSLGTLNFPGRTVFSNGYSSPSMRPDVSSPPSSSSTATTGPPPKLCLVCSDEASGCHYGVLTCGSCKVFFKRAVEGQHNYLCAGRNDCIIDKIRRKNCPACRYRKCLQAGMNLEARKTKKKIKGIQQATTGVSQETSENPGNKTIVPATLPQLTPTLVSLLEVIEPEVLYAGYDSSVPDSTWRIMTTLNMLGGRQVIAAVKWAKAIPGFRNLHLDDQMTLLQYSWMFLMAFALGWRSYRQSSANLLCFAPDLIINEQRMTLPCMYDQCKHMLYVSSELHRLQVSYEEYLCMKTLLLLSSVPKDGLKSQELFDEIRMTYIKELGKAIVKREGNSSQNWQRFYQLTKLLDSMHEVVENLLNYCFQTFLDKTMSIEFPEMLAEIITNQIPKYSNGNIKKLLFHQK

Row | Structure (SMILES) | activity change, negative = inhibition [1] | activity change, negative = inhibition [2] | activity, negative = inhibition [3] | Potency [4]
1 | Cc1cc(C)nc(N(C#N)CN2C(=O)c3ccccc3C2=O)n1 | 2.24% | -1.49% | 0.344% | > 20.6 µM
2 | OCCOCCNc1ncnc2c1cnn2-c1ccc(Cl)cc1 | 9.08% | 0.366% | 4.43% | > 20.6 µM
3 | CCOC(=O)COc1ccc(Oc2nc(C)cc(OC)n2)nn1 | 13.9% | 12.6% | -0.709% | > 20.6 µM
4 | CC1(C)Nc2ccc(O)cc2-c2c1ssc2=S | -3.5% | 19.6% | -16.8% | > 20.6 µM
5 | Cc1nc(-c2c(-c3ccc(O)cc3O)noc2C(F)(F)F)cs1 | -11.8% | -22% | -18.8% | > 20.6 µM
6 | Cc1nccn1-c1cc(C(C)C)c(C#N)c2nc3ccccc3n12 | 0.38% | -0.783% | -0.277% | > 20.6 µM
7 | COc1c(O)ccc2cnn(-c3ccccc3C)c(=O)c12 | 12.5% | -7.24% | 25.4% | > 20.6 µM
8 | CCC(=O)Nc1cccc(-c2nnc(SCC(=O)NCc3ccco3)n2C)c1 | -2.45% | 6.34% | -2.86% | > 20.6 µM
9 | CCOc1nc(SCCOc2ccccc2)nc(N(C)C)n1 | -22.1% | 28% | 8.95% | > 20.6 µM
10 | Cc1ccc(C#N)c(SCc2cc3c(cc2Cl)OCO3)n1 | 12.7% | -1.4% | 4.71% | > 20.6 µM
11 | COc1cc(-c2nn3c(C4CCCCC4)nnc3s2)cc(OC)c1OC | -16.1% | 10.4% | 0.0449% | > 20.6 µM
12 | Cc1ccc(C2CC(c3cccs3)n3nc(N)nc3N2)cc1 (centres undefined) | 2.57% | 6.31% | 3.76% | > 20.6 µM
13 | C/C(NC(=O)c1ccccc1F)=C1\C(=O)C[C@@H]2[C@H]1C2(C)C | -12.1% | -24.9% | -6.06% | > 20.6 µM
14 | Cn1c(=O)c2c(nc(NCc3ccc4c(c3)OCO4)n2Cc2ccccc2F)n(C)c1=O | -24.1% | -14% | -25.4% | > 20.6 µM
15 | CCOC(=O)CSC1=C(C#N)C(c2ccc(OC)cc2)C2=C(CC(C)(C)CC2=O)N1 (centres undefined) | -15.4% | 7.5% | -4.41% | > 20.6 µM
16 | Cc1nc2ccccc2cc1O | 13.6% | 7.71% | 5.42% | > 20.6 µM
17 | Cc1nc2c(c(N3CCOCC3)n1)OCC(=O)N2 | 6.3% | -1.47% | 6.75% | > 20.6 µM
18 | CCc1ccccc1NC(=O)CSC1=C(C#N)C(c2ccc(O)c(OC)c2)C2=C(CCCC2=O)N1 (centres undefined) | -4.47% | 2.67% | -5.76% | > 20.6 µM
19 | O=C(CN1C2=NCCN2c2ccccc21)N1CCOCC1 | 5.86% | -2.85% | 8.05% | > 20.6 µM
20 | COc1ccc(N2C(=O)CN=C2Nc2nc(C)cc(C)n2)cc1 | 8.39% | -10% | 4.62% | > 20.6 µM
21 | Oc1ccc2ccccc2c1/C=N/n1cnnc1 | -5.14% | 6.11% | -0.766% | > 20.6 µM
22 | C=CCOc1nc2c(c(=O)n(C)c(=O)n2C)n1Cc1ccc(Cl)cc1 | -1.14% | -8.76% | -5.11% | > 20.6 µM
23 | O=C(O)C1[C@H]2C(=O)N(Cc3cccs3)C[C@]23C=C[C@H]1O3 (some centres undefined) | 4.68% | -3.3% | 2.6% | > 20.6 µM
24 | Cc1cc(COc2ccccc2OCCN2CCN(C)CC2)no1 | 21.4% | -13.9% | -0.578% | > 20.6 µM
25 | CC12CCC(=O)N1c1c(sc3nc(N4CCOCC4)c4c(c13)CCCC4)C(=O)N2 (centres undefined) | -25.1% | 8.35% | -5.31% | > 20.6 µM
26 | CNS(=O)(=O)c1cccc2nsnc12 | 6.07% | 4% | 14.7% | > 20.6 µM

Row | Structure (SMILES) | activity change, negative = inhibition [1] | activity change, negative = inhibition [2] | activity, negative = inhibition [3] | Potency [4]
27 | CCCCSc1nnc(-c2ccc(NC(C)=O)cc2)n1C | -14.2% | 12.4% | 0.987% | > 20.6 µM
28 | COc1ccc(NC(=O)c2c(C)cc(=O)oc2C)c(OC)c1 | 6.98% | 16.2% | 10.7% | > 20.6 µM
29 | CCC(CC)C1C(C#N)=C(N)Oc2n[nH]c(C)c21 (centres undefined) | -22.7% | -13.2% | -16.5% | > 20.6 µM
30 | CCCOc1ccc(/C(O)=C2/C(=O)C(=O)N(CCCn3ccnc3)C2c2cccs2)cc1 (centres undefined) | -14.1% | 2.88% | 6% | > 20.6 µM
31 | COc1cccc(C(=O)NCC(=O)n2nc(C)cc2C)c1 | 23.4% | -4.99% | 16.7% | > 20.6 µM
32 | CCN(CC)Cc1c(O)ccc2c(C)c(CC(=O)OC)c(=O)oc12 | 14.2% | 25.4% | 8.46% | > 20.6 µM
33 | Cc1csc2nc(CSc3nc4ccccc4o3)cn12 | -11.6% | -1.77% | 4.59% | > 20.6 µM
34 | O=C(OCC#CCSc1nnc(-c2ccccc2)o1)c1cccs1 | -3.3% | -29.9% | -1.99% | > 20.6 µM
35 | FC(F)(F)c1cccc(N2CCc3cn[nH]c32)c1 | -1.96% | 0.155% | -1.19% | > 20.6 µM
36 | CCN1CCc2c(C#N)c(NCc3ccccc3)nc(N(CC)CC)c2C1 | 2.07% | 1.29% | 12.6% | > 20.6 µM
37 | CCSc1nnc(NC(=O)C(C)(C(F)(F)F)C(F)(F)F)s1 | -11.1% | -18.1% | -24.8% | > 20.6 µM
38 | O=C(Nc1ccccn1)c1ccc(=O)[nH]n1 | -7.67% | 0.366% | 1.32% | > 20.6 µM
39 | CC1(C)Cc2c(sc3c4nnnn4c4nnnn4c23)CO1 | -28.3% | -96.8% (active) | -26.4% | > 20.6 µM
40 | CCN(CC)CCCN1C(=O)C(=O)/C(=C(/O)c2ccc(Cl)cc2)C1c1ccccn1 (centres undefined) | -3.4% | 5.22% | -0.716% | > 20.6 µM
41 | Cc1ccc(S(=O)(=O)N(CC(O)CN(C)C)c2ccccc2)cc1 (centres undefined) | 6.2% | -0.131% | 7.64% | > 20.6 µM
42 | COc1ccc(C(=O)N2CCC(N3CCN(c4ccccc4)CC3)CC2)cc1OC | 11.1% | 20.4% | -1.54% | > 20.6 µM
43 | COC(=O)c1cc(OC)c(OC)cc1N | 0.8% | 0.905% | -0.00836% | > 20.6 µM
44 | Cc1cc(N2CCN(C3CCCC3)CC2)n2c(nc3ccccc32)c1C#N | 17.3% | 19.5% | 28.2% | > 20.6 µM
45 | COc1ccc(/C(O)=C2/C(=O)C(=O)N(Cc3ccco3)C2c2cccs2)cc1 (centres undefined) | 7% | -13.1% | -19.8% | > 20.6 µM
46 | COC(=O)c1cc2c(=O)n3cccc(C)c3nc2n(Cc2cccnc2)c1=N | 7.65% | -10.7% | 15.4% | > 20.6 µM
47 | CCSc1nnc(NC(NC(=O)c2ccco2)(C(F)(F)F)C(F)(F)F)s1 | 15.1% | -7.65% | 3.98% | > 20.6 µM
48 | CC(=O)[C@H]1CC[C@H]2[C@@H]3CCC4=CC(=O)CC[C@]4(C)[C@H]3[C@H](O)C[C@]12C | -0.48% | 2.54% | 2.53% | > 20.6 µM
49 | COc1ccc(C2CC(c3ccc(C)cc3)Nc3nc(N)nn32)cc1 (centres undefined) | -10.4% | 11.6% | 1.75% | > 20.6 µM
50 | Cc1ccc(N(Cc2cc3ccccc3[nH]c2=O)C(=O)c2ccco2)c(C)c1 | -26.3% | 25.5% | -13% | > 20.6 µM
51 | COC(=O)c1nn2c(C(F)(F)F)cc(-c3ccc(Br)o3)nc2c1Br | 0.345% | -16.6% | 0.255% | > 20.6 µM
